Test results: the supplement of paper PMC11150407
Where a name gives a salt, the structure may show the parent alone. Hit rate of the full screen: of about 2,100 compounds, about 180 (8.6%) showed an effect of 50% or more. Many of the other results were omitted from the sample, so strong results are more common in it than they were.

Tested on: MOLM1 and UCSD/AML1 (averaged)
Assay: cell viability relative to DMSO control (POC); higher = less growth inhibition
Details: 1 µM; 72 h
Procedure: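 Primary viability screen in the 3q26 EVI1-high AML cell lines MOLM1 and UCSD/AML1 (1.5e3 cells/well, 384-well), compounds at 1 uM for 72 h. ATP CellTiter-Glo read-out given as percent of viable cells over DMSO control (POC), averaged over duplicates. DMSO was the negative control and 5 uM etoposide the positive control. This mapping covers the MicroSource Spectrum and Selleck anticancer libraries (drug names).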

| SMILES | cell viability [%] |
| --- | --- |
| COc1cc2oc3cc(OC)c(OC)c(CC=C(C)C)c3c(=O)c2c(OC)c1CC=C(C)C | 104 |
| O=c1cc(-c2ccccc2)oc2cc(O)c(O)c(O)c12 | 86 |
| CC1(C)C(O[C@@H]2OC[C@@H](O)[C@H](O)[C@H]2O)CC[C@]23CC24CC[C@]2(C)[C@@H]([C@@]5(C)CC[C@@H](C(C)(C)O)O5)[C@H](O)C[C@@]2(C)C4C[C@@H](O[C@@H]2O[C@H](CO)[C@@H](O)[C@H](O)[C@H]2O)C13 (stereo partly drawn) | 91.9 |
| CC(C)[C@@H]1CC[C@@H](C)C[C@H]1OC(=O)c1ccccc1 | 109 |
| NC(=O)NCCC[C@H](N)C(=O)O | 93.7 |
| C=CCCCCCCCCCCCc1ccco1 | 109 |
| Nc1cc(C(F)(F)F)c(-c2cc(N3CCOCC3)nc(N3CCOCC3)n2)cn1 | 26.9 |
| COc1c(CC(=O)c2cc3c(cc2O)OC(C)(C)C(O)C3)ccc2c1C=CC(C)(C)O2 (stereo not drawn) | 98 |
| N[C@@H](C(=O)O)[C@@H](O)[C@H](O)[C@H](O)CO | 106 |
| CCNC(=O)CC[C@H](N)C(=O)O | 92.2 |
| Cc1ccc(NC(=O)c2ccc(CN3CCN(C)CC3)cc2)cc1Nc1nccc(-c2cccnc2)n1 [Imatinib Mesylate] | 37.8 |
| Cc1ccc(NC(=O)c2ccc(CN3CCN(C)CC3)cc2)cc1Nc1nc(-c2cccnc2)cs1 [Masitinib (AB1010)] | 25.7 |
| Cc1cccc(Nc2nc(-c3ccncc3)cs2)c1 | 98.9 |
| Cc1cn(-c2cc(NC(=O)c3ccc(C)c(Nc4nccc(-c5cccnc5)n4)c3)cc(C(F)(F)F)c2)cn1 [Nilotinib (AMN-107)] | 50.6 |
| CO[C@H]1[C@H](O)[C@@H](O)[C@H](O)[C@H](O)[C@H]1O | 95.8 |
| COc1ccc2c(=O)c(OC)c(-c3ccccc3)oc2c1 | 89.8 |
| COc1cc(-c2coc3cc(OC)c(OC)c(OC)c3c2=O)cc(OC)c1OC | 96 |
| C=C1/C(=C\C=C2/CCC[C@]3(C)[C@@H]([C@H](C)/C=C/[C@H](C)C(C)C)CC[C@@H]23)C[C@@H](O)C[C@@H]1O [Doxercalciferol (Hectorol)] | 99.3 |
| CC(=O)NCCc1ccc(O)c(-c2c(O)c(O)c3c(c2O)C(=O)c2c(cc(O)c(C(=O)O)c2C(=O)O)C3=O)c1 | 102 |
| COc1cc(OC)c2c(=O)cc(-c3ccccc3)oc2c1 | 90.2 |
| C/C1=C\CCC(=O)C2CC(C)(C)C2CC1 (stereo not drawn) | 93.3 |

| SMILES | cell viability [%] |
| --- | --- |
| Cc1cc(O)c2c(c1O)C(=O)c1c(O)cc(C)c(O)c1C2=O | 94.1 |
| COc1c2ccoc2cc2oc(C)cc(=O)c12 | 104 |
| Cn1cnc2c(F)c(Nc3ccc(Br)cc3Cl)c(C(=O)NOCCO)cc21 [AZD6244 (Selumetinib)] | 15.5 |
| C#CCCCCCCCCCCCC(O)CC(O)CO (stereo not drawn) | 55.1 |
| CC1(C)C=Cc2cc3ccc(=O)oc3cc2O1 | 107 |
| CN(C)CC(=O)OC[C@@H](O)[C@@H](O)[C@H](O)[C@@H](O)C(=O)O | 108 |
| CNCc1ccc(-c2[nH]c3cc(F)cc4c3c2CCNC4=O)cc1 | 89.1 |
| Nc1c2ccccc2nc2ccccc12 | 65 |
| CC(C)Cn1cnc2c(N)nc3ccccc3c21 [Imiquimod] | 47.9 |
| CCCCOc1ccc(CC(=O)NO)cc1 | 115 |
| CCCCCCCCCc1ccc(OCCOCCOCCOCCOCCOCCOCCOCCOCCO)cc1 | 37.9 |
| CCCCCCCCc1ccc(CCC(N)(CO)CO)cc1 [Fingolimod (FTY720)] | 76.7 |
| COc1ccc2c(c1)OC1(O)COc3cc(OC)c(OC)cc3C1=C2 (stereo not drawn) | 102 |
| CC1=CCc2c(cc3oc(C)cc(=O)c3c2O)OC1 | 90.4 |
| CCC(=O)O[C@H]1CC[C@H]2[C@@H]3CCc4cc(O)ccc4[C@H]3CC[C@]12C | 95.4 |
| COc1cc(NS(C)(=O)=O)ccc1Nc1c2ccccc2nc2ccccc12 | 12.8 |
| CS(=O)(=O)Nc1ccc([N+](=O)[O-])cc1Oc1ccccc1 | 96.7 |
| CC(=O)Oc1cc(C)c2c(c1C=O)Oc1c(c(C)c(OC(C)=O)c3c1C(OC(C)=O)OC3=O)OC2=O (stereo not drawn) | 106 |
| CC1(C)C[C@@H]2C(=O)CC[C@H]3O[C@]3(C)CC[C@H]21 | 104 |
| CC(=O)O[C@@H]1C=C[C@]2(C)C(C[C@@H](OC(C)=O)[C@]3(C)C4=CC(=O)O[C@H](c5ccoc5)[C@@]4(C)CCC23)C1(C)C (stereo partly drawn) | 94.4 |
| COc1ccc(-c2cc(=O)c3c(OC(C)=O)cc(OC(C)=O)cc3o2)cc1 | 96.9 |

| SMILES | cell viability [%] |
| --- | --- |
| Oc1ccc([C@H]2Oc3cc(O)cc(O)c3C[C@H]2O)cc1 | 102 |
| Nc1c2c(nc3ccccc13)CCCC2 | 105 |
| CCCCCCc1ccc(O)cc1O.Nc1c2ccccc2nc2ccccc12 | 46.4 |
| CCCCCCc1ccc(O)cc1O | 98.6 |
| CC(=O)O[C@@H]1CC(=O)[C@@]2(C)C(CC(=O)[C@]3(C)C2CC[C@@]2(C)[C@H](c4ccoc4)OC(=O)C4OC423)C1(C)C (stereo partly drawn) | 100 |
| O=c1oc2ccccc2c(O)c1Cc1c(O)c2ccccc2oc1=O | 98.1 |
| O=C(O)/C=C/C=C/c1ccccc1 | 121 |
| O=C(/C=C/c1cccc(S(=O)(=O)Nc2ccccc2)c1)NO [Belinostat (PXD101)] | 1.86 |
| O=C(O)/C=C/c1ccccc1 | 105 |
| COc1ccc2c(c1)OCc1c-2oc2cc(OC)ccc12 | 99 |
| O=C(Nc1ccc(OC(F)(F)F)cc1)c1sccc1NCc1ccnc2ccccc12 | 64.7 |
| COc1ccc2c(c1)O[C@@H]1COc3cc(OC)c(OC)cc3[C@@H]1C2=O | 102 |
| C=C(C)[C@@H]1CC=C(CO)CC1 | 88.1 |
| Cc1cc(=O)oc2cc(O)c(O)cc12 | 98.5 |
| Nc1ncnc2c1ncn2[C@@H]1O[C@H](CO)[C@@H](O)[C@@H]1O | 93.9 |
| OC[C@H]1O[C@@H](n2cnc3c(NCc4ccco4)ncnc32)[C@H](O)[C@@H]1O | 5.88 |
| Nc1ncnc2c1ncn2[C@@H]1O[C@H](CO)[C@@H](O)[C@H]1O | 105 |
| CC(C)CCCC(C)C1CCC2C3=CCC4CC(O)CCC4(C)C3CCC21C (stereo not drawn) | 93 |
| COC(=O)CC[C@@H](C)[C@H]1CC[C@H]2[C@@H]3CC[C@@H]4C[C@H](O)CC[C@]4(C)[C@H]3C[C@H](O)[C@]12C | 97.4 |
| N=C(N)NCCCCNC(=N)N | 102 |
| COc1ccc(-c2coc3c(O)c(O)c(OC)cc3c2=O)cc1 | 111 |
